# Data: PubChem BioAssay AID430 (Sanford-Burnham Center for Chemical Genomics, 2006)
# Out of some 63,000 compounds screened, about 1,100 (1.7%) were called active. The entries come from a sample that favours actives as a whole. Potency and affinity values are given separately. A number with no mark means an inactive call. No stated cut-off is given here; in the data, active means cytotoxicity above about 50%; inactive means the rest.
# Assay: HPDE-C7 pancreatic duct cell viability loss – fluorescence, HTS (AID 430);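 further: cells exposed to compound for 48 hours before viability readout; 0% = vehicle and 100% = reference cytotoxic drug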
# Conditions: HPDE-C7 pancreatic duct cells viability, at 10 µM, active compounds read high
row,SMILES,cytotoxicity
1,COc1ccc(NS(=O)(=O)c2cc(C)ccc2OC)cc1OC,10.3%
2,CCC(=O)Nc1nonc1-c1nc2ccccc2n1CC(C)C,25.7%
3,CCSc1nnc(NC(=O)NC(CC)(C(F)(F)F)C(F)(F)F)s1,14.7%
4,CCN(c1ccccc1)c1cc(C)nc2nc(C)nn12,-20.9%
5,Cc1cc(C)n(-c2nnc(C)n2/N=C/c2cc(Br)ccc2OCc2ccccc2)n1,57.6% (active)
6,O=C(Nc1ccncc1)c1cccc(F)c1,-0.4%
7,Cc1ccc2c(c1)N(C(=O)CSc1nncn1C)C(C)(C)c1ssc(=S)c1-2,14.3%
8,CCOC(=O)c1c(C)oc2c1c(C=NCC1CCCO1)c(O)c1ccccc12 (stereo unspecified),-16.9%
9,CCCC(=O)N1CCN(c2ccc(C(=O)c3ccc(OC)c(Br)c3)cc2F)CC1,58.1% (active)
10,Cc1ccc2nc(Nc3nc(=O)c4ccccc4n3C)nc(C)c2c1,13.7%
11,Cc1ccc2[nH]c3c(c2c1)CN(C(=O)CN1CCCc2ccccc21)CC3,55.8% (active)
12,Cc1noc(C(=O)N2CCN(c3ccc(F)cc3)CC2)c1Cl,-11.2%
13,COc1ccc(O)c(-c2[nH]ncc2C(=O)c2ccccc2C)c1,-8.4%
14,Cc1onc(-c2ccccc2)c1C(=O)Nc1cc(C(F)(F)F)ccc1N1CCOCC1,69.1% (active)
15,O=C(CN(C(=O)CNC(=O)c1ccco1)c1ccc2c(c1)OCO2)NC1CCCCC1,-31.1%
16,CC(=O)c1sc(NC(=O)c2ccco2)nc1-c1ccccc1,-1%
17,O=S1(=O)Nc2c(ccc3cccnc23)-c2ccccc21,90.9% (active)
18,CCCc1cc(=O)oc2cc(C)cc(OC(=O)c3ccco3)c12,11.7%

row,SMILES,cytotoxicity
1,Cc1cc(NCCN2CCOCC2)n2ncc(-c3ccc(Cl)cc3)c2n1,9.8%
2,Cc1cccc(CN2CCN(C(=O)c3ccccc3F)CC2)c1,5.3%
3,CSc1nc2cc(F)c(F)cc2n1C,-9.5%
4,CSc1nc2sc3c(c2c2nnnn12)CCC3,7.6%
5,Cc1onc(-c2ccccc2)c1C(=O)Nc1ccccc1N1CCOCC1,4.9%
6,CCC(C)NCC(O)COCc1ccc(Cl)cc1 (stereo unspecified),9.9%
7,CC(C)(C)c1ccccc1OCC(=O)NCCC(=O)O,-12.2%
8,COc1ccc(C(=O)Nc2nc3ccccc3[nH]2)cc1OC,-5.6%
9,O=c1[nH]c2cc3c(cc2cc1CN(CCCO)Cc1nnnn1Cc1ccc(F)cc1)OCO3,-1.2%
10,COc1ccc(-c2nc(N)ncc2Oc2ccccc2Br)c(O)c1,-2.2%
11,Cc1ccc(SC/C(O)=C(\C#N)c2nc3ccccc3s2)cc1,79.2% (active)
12,Cc1nnc(NC(=O)c2ccc(-c3cccc(C(F)(F)F)c3)o2)s1,-13.1%
13,CCC1(COC(NC(=O)c2cccnc2)(C(F)(F)F)C(F)(F)F)COC1,-0.9%
14,N#Cc1c(NC(=O)Cn2c(=O)oc3ccccc32)oc(-c2ccccc2)c1-c1ccccc1,72% (active)
15,COc1ccc(NC(=O)c2ccc(CN3CCN(c4ccccc4)CC3)cc2)cc1OC,-17.4%
16,Cc1nn(C)c(C)c1S(=O)(=O)N1CCC(C(=O)NC2CCCCCC2)CC1,3.3%
17,Cc1cc(N2C(=O)C(=O)/C(=C(/O)c3ccc(F)cc3)C2c2ccc(F)cc2)no1 (stereo unspecified),23.3%
18,Cc1ccc(S(=O)(=O)NCCCN2CCOCC2)cc1C,-25%
